TDP-43 tox inh – rescues yeast from TDP-43 toxicity. 0.45% of 45,000 active. Potency, µM (titrated, usually from 46.1 µM), actives largely listed as activators. yeast TDP-43 toxicity rescue, BacTiter-Glo growth, 24 h. AID 1347073; active = well fitted activation curve with a large enough effect; also: 0% is about no effect; nearly all actives have a fitted effect of over 55% in size
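TDP-43-expressing yeast, pregrown in raffinose, seeded at OD600 0.02 in galactose medium with compound for 24 hr at 30 deg C. Growth read by BacTiter-Glo luminescence, so rescue of toxicity appears as activation.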
* hit, by the source's call; i = inactive. The sample as a whole holds a higher share of hits than the screen did. Potency is read from the fitted curve at half-maximal effect.

SMILES	TDP-43 tox inh
O=C(O)c1ccccc1C(=O)Nc1ccc(Oc2ccc3ccccc3c2)cc1	22µM*
O=C(COc1c(F)c(F)c(C(F)(F)F)c(F)c1F)Nc1ccc(N2CCOCC2)c(Cl)c1	13µM*
Cc1onc(-c2ccccc2)c1C(=O)N1CCN(S(=O)(=O)c2ccccc2Br)CC1	i
COCc1cc(C)n(CC(=O)Nc2ccc(N3CCOCC3)c(Cl)c2)c(=O)c1C#N	i
COc1ccccc1CCNC(=O)C1CCC(=O)N(C2CCCCCC2)C1 (centres undefined)	i
COc1ccc(NS(=O)(=O)c2cc(NC(=O)COc3ccccc3)ccc2N2CCOCC2)cc1	i
CCOC(=O)Cc1ccc(Nc2nc(NCc3cccs3)nc3ccsc23)cc1	i
COC(=O)c1c(NC(=O)c2ccccc2OC)sc(C(=O)N2CCOCC2)c1C	i
CCOC(=O)c1c(NC(=O)C(NCCN(C)C)c2ccccc2)sc2c1CCCC2 (centres undefined)	i
Cc1ccc(NC(=O)Nc2ccc(F)c(Cl)c2)cc1	i
COc1ccc(-n2nc(C(=O)NCC(=O)N3CCN(Cc4ccccc4)CC3)c3ccccc3c2=O)cc1OC	i
O=C(O)c1nn(CCOc2c(Cl)cccc2Cl)c(=O)c2ccccc12	i
COCCNC(=S)N/N=C(\C)c1ccc(OC)cc1	i
CCN(CC)c1ccc(/C=C/C(=O)c2ccc(Br)cc2)cc1	i
COc1ccc(/C=C(\C#N)C(=O)OCC(=O)Nc2c(C)cccc2C)cc1	i
Cc1ccc(NC(=S)c2nc3ccccc3[nH]2)c(C)c1	10µM*
CCCCCn1cnnc1SCC(=O)c1c(N)n(C2CC2)c(=O)[nH]c1=O	i
N/C(=N\OC(=O)c1cccc(Cl)c1)c1cccnc1	11µM*
OC[C@H]1O[C@@H](c2nc(-c3cccc4ccccc34)no2)[C@H](O)[C@@H]1O	i
Cc1ccc(NC(=S)N2CCN(C(=O)c3ccccc3)CC2)c(C)c1	i
O=C(NCc1ccc(F)c(F)c1)c1cccc2c(-c3cccnc3)coc12	10µM*
CC1(C(=O)NS(=O)(=O)c2cccs2)CCN1C(=O)CCc1ccc(Cl)cc1Cl (centres undefined)	i
Cc1ccccc1-c1cc2nc(NCCOc3ccccc3)n(C)c(=O)c2s1	i
CC1CCCN(CC(=O)NNC(=O)COc2ccc(Br)cc2)C1 (centres undefined)	i
O=C(O)CCCNC(=O)c1nn(Cc2ccccc2)c(=O)c2ccccc12	i
SMILES	TDP-43 tox inh
COc1ccc(CC(=O)OCC(=O)N2CCCC(C)C2)cc1 (centres undefined)	i
O=C(N/N=C\c1cccc([N+](=O)[O-])c1O)C1COc2ccccc2O1 (centres undefined)	10µM*
Cc1ccccc1OCC(=O)OCn1nnc2ccccc2c1=O	i
CCc1ccc(OCC(=O)N(Cc2ccc(C)o2)C2CCS(=O)(=O)C2)cc1 (centres undefined)	i
COc1cccc(C(=O)NCCCNC(=O)c2ccccn2)c1	i
O=C(O)c1ccc(NC(=S)NC(=O)c2ccc(-c3ccccc3)cc2)cc1	13µM*
C[C@H](NC(=O)CCCn1nnc2ccccc2c1=O)C(=O)O	i
CCc1nc2c(OCCn3cccc3)cccn2c1N(C=O)Cc1ccccc1	i
O=[N+]([O-])c1ccc(Oc2ccc(/C=N/O)cc2)nc1	i
O=C(CN1CCN(Cc2ccccc2)CC1)NCc1ccccc1Cl	i
COc1ccc2c(c1)[nH]c1c(Cl)ncnc12	14µM*
CC(C)(C)c1n[nH]c(=S)n(/N=C/c2cccs2)c1=O	i
Cc1ccccc1-c1cnn(-c2cccc([N+](=O)[O-])c2)c1N	13µM*
CCC(C)/C(C)=N/NC(=O)c1ccccc1OCCOc1ccccc1 (centres undefined)	i
CC1(C(=O)O)CCCN(C(=O)C2(c3ccc(Cl)cc3)CCCC2)C1 (centres undefined)	14µM*
C=CCn1c(COc2ccccc2)nc2ccccc21	i
Cc1ccc(COC(=O)c2cccc(S(=O)(=O)N3CCCCC3)c2)cc1	i
Cc1ccc(OCC(=O)O/N=C(\N)c2cccc([N+](=O)[O-])c2)cc1C	i
Cc1ccc(Nc2nc(NCCO)c3ccccc3n2)cc1C	i
CCCc1nnc2c(N(C)S(=O)(=O)c3ccc(C)cc3)nc3ccccc3n12	i
Nn1c(=O)c2ccccc2n2c(SCc3ccccc3)nnc12	i
COc1cccc(-c2cc(NC=O)c3ncc(-c4ccc(F)c(Cl)c4)n3c2)c1	i
